Measured values published in PubChem BioAssay AID504843 (Broad Institute, 2011).
Hit rate of the full screen: of about 1,200 compounds, about 360 (30%) were called active. No rule for the calls is given here. Not all results are given here. Measured potencies and affinities stand elsewhere.

assay: bacterial growth inhibition, dose response, counter-screen, BacTiter-Glo luminescence, cherry-picked samples (AID 504843); details: BacTiter-Glo ATP luminescence; series mostly up to 15 µM;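 also: growth measured after 8 h incubation at 30 °C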

| Compound | outcome |
| --- | --- |
| Cc1nc2ccccn2c1/C(O)=C1\C(=O)C(=O)N(CCN(C)C)C1c1ccco1 (configuration not stated) | inactive |
| CCN(C[C@H]1N[C@@](Cc2ccccc2)(C(=O)OC)[C@H]2C(=O)N(C)C(=O)[C@@H]12)C(C)=O | inactive |
| CCOCCOc1nc2c(c(=O)n(C)c(=O)n2C)n1Cc1ccc(C)cc1 | inactive |
| CCc1cccc2c1NC(=O)C2(O)N1CCCC(C)C1 (configuration not stated) | inactive |
| CCOC(=O)c1ccccc1NC(=S)N1CC(C)CC(C)C1 (configuration not stated) | inactive |
| COc1ccc(/C=C/C(=O)Nc2ccccc2C(=O)O)cc1OC | inactive |
| CC1(C)CC(=O)c2cc3c(nc2C1)CC(C)(C)CC3=O | inactive |
| CC(C)NC(=O)CN1CCN(C(=O)c2ccc3oc(CCCc4ccccc4)nc3c2)CC1 | inactive |
| Cc1nn(C)c(C)c1S(=O)(=O)N(CC(=O)NCCCN1CCC(C)CC1)c1ccc(C(C)C)cc1 | inactive |
| O=C(CSc1ncnc2ccccc12)NCc1ccco1 | inactive |
| O=C(CN(Cc1ccccc1Cl)C(=O)CNS(=O)(=O)c1ccc(F)cc1)NCC1CCCO1 (configuration not stated) | inactive |
| COc1ccccc1N1CCN(C(=O)CSc2nnc(NC(=O)C(C)C)s2)CC1 | inactive |
| Cc1ccc(Cn2c(=O)oc3ccccc32)cc1 | inactive |
| Cc1cccc(NC(=S)N/N=C/c2c[nH]c3ccccc23)c1 | inactive |
| CC1CCCN(C(=O)c2nn(C)c3c2CSc2ccccc2-3)C1 (configuration not stated) | inactive |
| CCCC(=O)NC1=C(C#N)C2(CCCC2)Cc2ccccc21 | inactive |
| O=C(NCCNC(=O)c1ccccc1F)c1ccccn1 | inactive |
| COc1ccccc1NC(=S)NC1CC2CCC1C2 (configuration not stated) | inactive |
| COc1ccccc1NC(=O)NCCCCc1ccccc1 | inactive |
| Cc1cc(C)n2nc(SCC(=O)N3CCN(c4ccccc4)CC3)nc2n1 | inactive |
| O=C(CN1CCN(c2ccccc2)CC1)N1N=CCC1c1ccccc1 (configuration not stated) | inactive |
| CCCSc1nnc(CNS(=O)(=O)c2ccc(C)cc2)n1C | inactive |

| Compound | outcome |
| --- | --- |
| CCN(CC)S(=O)(=O)c1ccc(OC)c(NC(=O)c2ccc(=O)[nH]c2)c1 | inactive |
| COC(=O)[C@H](CC(C)C)N(Cc1ccccc1)S(=O)(=O)N(Cc1ccccc1)[C@@H](CC(C)C)C(=O)OC | inactive |
| Nc1cc(S(=O)(=O)C(F)(F)F)ccc1C(=O)O | inactive |
| N#Cc1cccc(Nc2c3c(nc4ccccc24)CCCC3)c1 | inactive |
| O=C1c2cccc3cccc(c23)C(=O)N1CC1CCN(CC(O)COc2ccc3ccccc3c2)CC1 (configuration not stated) | inactive |
| CC(=O)c1ccccc1OCC(O)CN1CCN(C(c2ccccc2)c2ccccc2)CC1 (configuration not stated) | inactive |
| Cc1cc(C)c(C#N)c(SCS(=O)c2ccc(C(C)(C)C)cc2)n1 (configuration not stated) | inactive |
| C#CCNC(=O)C1=C[C@H](c2csc3ccccc23)[C@@H](CCCO)[C@H](OCC)O1 | inactive |
| CN(C/C=C/c1ccccc1[N+](=O)[O-])Cc1ccccc1 | inactive |
| O=S(=O)(c1cc(Cl)cc(Cl)c1O)N1CCC2(CC1)OCCO2 | inactive |
| Cc1cccn2c(=O)c3cc(S(=O)(=O)c4ccccc4)c(=N)n(Cc4ccco4)c3nc12 | inactive |
| O=C(O)[C@@H](c1ccccc1)N1Cc2ccccc2C1=O | inactive |
| CC1CC(=O)N(c2ccc(Br)cc2)C(=O)C1 | inactive |
| COc1ccc(OCc2nnc(SCC(=O)N3C(C)CCCC3C)o2)cc1 (configuration not stated) | inactive |
| CC(C)(C)c1cc(NS(=O)(=O)c2ccc3c(c2)OCCO3)on1 | inactive |
| Cc1cc(NC(=O)c2ccc([N+](=O)[O-])cc2)n(C)n1 | inactive |
| O=C(COc1ccc([N+](=O)[O-])cc1)Nc1cccc2nsnc12 | inactive |
| COc1ccc2nc(SCC(=O)Nc3cc(OC)c(OC)cc3C(=O)O)c(C)cc2c1 | inactive |
| O=C(Nc1ccc(S(=O)(=O)Nc2ncccn2)cc1)c1cncc(Br)c1 | inactive |
| Cc1ccc(S(=O)(=O)CCNC(=O)Cc2ccc(Cl)cc2)cc1 | inactive |
| O=C(COC(=O)C12CC3CC(CC(Br)(C3)C1)C2)Nc1cccnc1Cl | inactive |
| Cc1ccnc(SCCn2c(N3CC(C)CC(C)C3)nc3c2c(=O)n(C)c(=O)n3C)n1 (configuration not stated) | inactive |

| Compound | outcome |
| --- | --- |
| Cc1cc(N2C(=O)c3ccc(C(=O)Nc4ccc(O)cc4C(=O)O)cc3C2=O)no1 | inactive |
| O=C(N/N=C/C1=C(N2CCOCC2)C(=C\c2ccccc2)/CC1)Nc1ccccc1 | inactive |
| COc1cccc(C2C(C(=O)OC(C)C)=C(C)Nc3ncnn32)c1 (configuration not stated) | inactive |
| COc1ccc(Nc2nc3ccccc3nc2-n2nc(C)cc2C)cc1 | inactive |
| Cc1csc(NC(=O)c2c(-c3c(Cl)cccc3Cl)noc2C)n1 | inactive |
| COc1cc(OC)c2c(C)cc(=O)oc2c1 | inactive |
| COc1cccc(-n2c(SCc3ccccn3)nc3c(c2=O)SCC3)c1 | inactive |
| COc1ccc(NC(=O)c2ccccc2[N+](=O)[O-])cc1OC | inactive |
| CCN(CC)CCCn1c(C)cc2c(c1=O)C(c1cccc(Cl)c1)C(C#N)=C(N)O2 (configuration not stated) | inactive |
| O=C(CSc1ncccn1)N/N=C/c1cccs1 | inactive |
| Cc1ccnc(SCC(=O)c2cccs2)n1 | inactive |
| COc1ccccc1N1CCN(CC(=O)Nc2ccc3c(c2)OCCO3)CC1 | inactive |
| COc1cc(NC2c3ccccc3C(=O)N2Cc2ccc3c(c2)OCO3)cc(OC)c1OC (configuration not stated) | inactive |
| COc1cccc(C(=O)NCCS(=O)(=O)NCc2ccccn2)c1 | inactive |
| COc1ccc(C(=O)NC(C(=O)NCc2ccccn2)C(C)C)cc1 (configuration not stated) | inactive |
| Cc1nn2c(SCC(=O)c3cccs3)cc(C(C)(C)C)nc2c1-c1ccccc1 | inactive |
| O=c1[nH]c(-c2ccccn2)nc2ccccc12 | inactive |
| CC1=NCC(C)c2c1[nH]c1ccccc21 (configuration not stated) | inactive |
| COC(=O)c1sccc1NC(=O)c1ccc2c(c1)OCO2 | inactive |
| O=C(CNC(=O)c1ccccc1)NC1(C(=O)NC2CCCC2)CCCCC1 | inactive |
| COc1ccc(Cl)cc1C(=O)NCCN(C)C | inactive |
| CCCCN1C(=O)C(CC(=O)NCC)SC1=Nc1ccccc1 (configuration not stated) | inactive |

| Compound | outcome |
| --- | --- |
| C=C1CSc2nc(=O)c3c4c(sc3n21)CCCC4 | inactive |
| COc1ccc(CCNC(=O)CN2CCOc3ccccc32)cc1OC | inactive |
| COC(c1ccccc1)c1nnc(CCC(=O)N(C)C(C2CC2)C2CC2)o1 (configuration not stated) | inactive |
| O=C(Nc1ccccc1F)C1CCN(C(=O)Cc2ccccc2)CC1 | inactive |
| O=C(CCNC(=O)C1CCN(S(=O)(=O)c2ccc(F)cc2)CC1)Nc1nccs1 | inactive |
| O=C(CCC(=O)Nc1ccccc1)N/N=C/c1ccncc1 | inactive |
| CC(=O)Nc1ccc(NC(=O)CSc2ccccn2)cc1 | inactive |
| C/C=C(/C)C(=O)Nc1cccc(C2=NOC3(C2)C[C@H](C(N)=O)N(C(=O)c2ccc(Cl)cc2)C3)c1 (some centres not stated) | inactive |
| Cc1ccc(S(=O)(=O)N2CCC(C(=O)Nc3nnc(C)s3)CC2)cc1 | inactive |
| Cc1nc2ccc(NC(=O)C3CCN(S(=O)(=O)c4cccs4)CC3)cc2s1 | inactive |
| Cc1noc(C)c1COc1ccccc1C(=O)NC1CCC(C)CC1 (configuration not stated) | inactive |
| N#Cc1cccc(C(=O)OCC(=O)NCc2ccco2)c1 | inactive |
| CS(=O)(=O)N(CC(=O)NC1CCCC1)c1cccc(F)c1 | inactive |
| Cc1cccc(N(CC(=O)NC(C)(C)C)C(=O)CCC(=O)Nc2nccs2)c1 | inactive |
| O=c1cc(O)nc[nH]1 | inactive |
| CCOc1cc(C(=O)N2CCCN(C)CC2)cc(OCC)c1OCC | inactive |
| O=C(Cn1cc2c(n1)CCCCC2)N1CCc2ccccc2C1 | inactive |
| COc1ccc(CN(C(=O)/C=C/c2ccccc2Cl)C2CCS(=O)(=O)C2)cc1 (configuration not stated) | inactive |
| Cn1c(-c2ccccc2)cnc1SCc1nc2ccccc2c(=O)[nH]1 | inactive |
| CCOC(=O)c1c(NC(=O)CSc2n[nH]c(CNc3ccccc3)n2)sc(C)c1C | inactive |
| Cc1nn2c(COc3ccc(NC(=O)c4ccccc4Cl)cc3)nnc2c2ccccc12 | inactive |
| COc1ccc(NC(=O)c2ccc(Oc3ncccn3)cc2)cc1 | inactive |

| Compound | outcome |
| --- | --- |
| COc1ccc(NC(=O)Cn2ncc(Cl)c(Cl)c2=O)cc1S(=O)(=O)N1CCOCC1 | inactive |
| CCn1ccnc1CN(C)C(=O)c1cc(COc2ccc(Cl)cc2OC)on1 | inactive |
| CCN(CC(=O)NCc1ccc(F)cc1)CC(=O)Nc1ccc(S(=O)(=O)N2CCCC2)cc1 | inactive |
| COc1ccccc1OCCNC(=O)Cc1ccc(S(=O)(=O)N2CCOCC2)s1 | inactive |
| O=C(CSc1nc(O)c(Cc2ccccc2F)c(=O)[nH]1)N1CCCCCC1 | inactive |
| COc1ccc(-c2csc(NC(=O)C3COc4ccccc4O3)n2)cc1OC (configuration not stated) | inactive |
| COc1ccc2c(c1)c(C(O)CN1CCC(Cc3ccccc3)CC1)c(C)n2C (configuration not stated) | inactive |
| Cc1c(Nc2ncnc3c2cnn3-c2ccccc2)c(=O)n(-c2ccccc2)n1C | inactive |
| O=C(CN1CCN(c2ccc(O)cc2)CC1)Nc1ccc2c(c1)OCCO2 | inactive |
| CCOc1ccc(S(=O)(=O)N2CCCCC2)cc1NC(=O)CN1C(=O)NC(CC)(c2ccccc2)C1=O (configuration not stated) | inactive |
| COc1ccc(S(=O)(=O)N2CCOCC2)cc1NC(=O)c1ccc2c(c1)OCO2 | inactive |
| Cc1cc(C)c(C(N)=O)c(Nc2ccc3c(c2)OCCO3)n1 | inactive |
| CCN(CC)CCn1c(=N)n(CC(O)COc2cccc(C)c2)c2ccccc21 (configuration not stated) | inactive |
| Cc1ccc(CC(=O)NCCS(=O)c2ccc(Cl)cc2)cc1 (configuration not stated) | inactive |
| O=C(CN1CCN(Cc2ccc(Cl)cc2)CC1)N/N=C/c1c[nH]c2ccccc12 | inactive |
| CCOC(=O)[C@H]1[C@H]2COc3ccc(OC)cc3[C@H]2N2C(=O)CN(Cc3ccccc3)C(=O)[C@@]12C | inactive |
| O=C(CSc1nccc(=O)[nH]1)c1cc2ccccc2o1 | inactive |
| CC(O/N=C/c1ccc(OC(F)F)cc1)C(=O)Nc1cccc(S(=O)(=O)N2CCOCC2)c1 (configuration not stated) | inactive |
| Cc1ccc(S(=O)(=O)N2CCOCC2)cc1NC(=O)c1cc2ccccc2oc1=O | inactive |
